# Screening data as filed in PubChem.
# This is one part of a sample in which hits are shown more often than they occur.
# KDM5B inhibitor = blocks human KDM5B histone demethylase activity; Q9UGL1; KDM5B demethylase, FDH-coupled NADH fluorescence (FDH is formaldehyde dehydrogenase); Potency, µM (doses to about 57.7 µM), hits mostly inhibitors; 2.6% of 220,000 active; AID 1347165; active = well fitted inhibition curve with a large enough effect; also: nearly all actives have a fitted effect of over 70% in size
#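 KDM5BΔAP (200 nM final) in 50 mM HEPES pH 7.5, 0.01% Tween-20 was preincubated 10 min at RT with compound over a concentration range. Substrate mix (H3K4me3 12.5 µM, α-KG 25 µM, Fe²⁺, ascorbate, NAD⁺, FDH) was added, and NADH fluorescence change over 30 min gave dose-response curves.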
# A number is an active result; i = inactive; ! = a repeat was not active.
SMILES,KDM5B inhibitor
COc1ccc2[nH]c3c(c2c1)CCNC31CCN(C(=O)c2cc(C)[nH]n2)CC1,i
COc1ccc(-c2c(NC(=O)c3cccc([N+](=O)[O-])c3)oc3ccc(Cl)cc3c2=O)cc1OC,i
Cc1ccc(-c2noc([C@@H]3Cc4nc[nH]c4CN3Cc3ccc(CO)o3)n2)cc1,i
CC(O)CNS(=O)(=O)c1cc(Cl)c(Cl)cc1Cl (centres undefined),i
COc1ccc(CN2Cc3[nH]nc(-c4cccc(OC)c4OC)c3CC2=O)cc1,i
CC(C)c1noc([C@@H]2Cc3nc[nH]c3CN2Cc2ccc(F)cc2)n1,28µM
C/C=C/c1ccccc1OCc1ccc(C(=O)O)cc1,i
CCc1nc2ccc(C(=O)NCc3ccccc3C)cc2nc1CC,i
C/C(=C/C(=O)NCC1CCN(Cc2cccs2)CC1)C1CC1,i
COc1ccccc1NC(=O)N1CCc2c([nH]c3ccccc23)C1C(F)(F)F (centres undefined),i
CC(C)CC(=O)N1CCc2[nH]nc(C(=O)NCCCc3ccccc3)c2C1,i
Cc1oc2ccn(Cc3cccc(F)c3)c(=O)c2c1C(=O)NCc1cccc(F)c1,i
COc1ccc(Cl)cc1-c1ccc2c(c1)C(=O)N1CCN(C(=O)CC3(CC(=O)O)CCCC3)C[C@H]1C(=O)N2,i
CC(C)(C)c1ccc(OCC(O)CN2CCc3ccccc3C2)cc1 (centres undefined),i
CCc1ccc(N2CC(c3noc(-c4ccc(OC)cc4OC)n3)CC2=O)cc1 (centres undefined),32µM
COc1ccc(N(Cc2cc3cc(OC)ccc3[nH]c2=O)C(=O)c2cccc(Cl)c2)cc1,i
COc1ccc(C(C)NC(=O)c2noc(-c3ccc[nH]c3=O)n2)cc1OC (centres undefined),32µM
CCN(Cc1cc2cc(C)ccc2[nH]c1=O)C(=O)c1ccc(C)cc1,i
CN(C(=O)c1ccc(C2SCCS2)cc1)C1CCCc2ccccc21 (centres undefined),i
CC1CCN(S(=O)(=O)c2ccc3c(ccn3CC(=O)NCc3ccc(N(C)C)cc3)c2)CC1,i
Cc1ccc(-c2ccc3nnc(CNC(=O)c4cc(F)ccc4F)n3n2)cc1,25µM
COc1cccc(Nc2ncc3c(n2)C(C)(C(=O)NCC2CC2)CC3)c1 (centres undefined),i
Cc1cc(C[C@@H]2COC[C@@H]2NC(=O)COc2cccc(C)c2C)on1,20µM
COc1ccc2[nH]c3c(c2c1)CCNC31CCN(Cc2ccc(F)c(F)c2)CC1,i
Cc1noc2ncnc(N3CCCC(C(=O)Nc4cc(F)ccc4F)C3)c12 (centres undefined),i
SMILES,KDM5B inhibitor
Cc1noc(C)c1CNC(=O)CC(C)(C)C,i
CCN(CC)C(=O)N1CCC(c2noc(-c3ccccc3)n2)C1 (centres undefined),i
Cn1cncc1C(=O)N1CCC(F)(c2nc(-c3ccncc3)no2)CC1,i
COc1ccc(S(=O)(=O)N2C[C@@H]3C[C@H](C2)c2c(-c4ccc(OC(F)(F)F)cc4)ccc(=O)n2C3)cc1,i
COCCN1CCC(CN(Cc2ccncc2)C(=O)c2ccc(F)c(C)c2)CC1,i
CCCOc1ccc(-c2nc3ccc4ccccc4c3c3c2CCC3)cc1,i
CN1C(=O)CCCCC1C(=O)NCC1CCN(Cc2cccc(F)c2)CC1 (centres undefined),i
Cn1c(=O)c2ccnn2c2ccc(C(=O)NCC3CCN(Cc4cccc(F)c4)CC3)cc21,28µM
CC(C)NC(=O)c1ccc2c(c1)N(Cc1cccc(Cl)c1)C(=O)c1ccccc1S2=O (centres undefined),i
Cc1ccc(-c2cccc(COc3cnc4c(ccn4CC(=O)O)c3)c2)cc1,35µM
Fc1cc(F)cc(Cc2nc3nccc(-c4ccco4)n3n2)c1,25.1µM
Cc1nn(-c2ccc(C(F)(F)F)cc2)c(C)c1[C@@H]1C=C[C@@H](NC(=O)c2ccc(N(C)C)cc2)C1,32µM
COc1cc(-c2ccnc3nc(Cc4cc(F)cc(F)c4)nn23)cc(OC)c1OC,15.8µM
O=C(c1ccoc1)N1CCN(c2cc(C3CC3)ncn2)CC(O)C1 (centres undefined),i
Cn1nc(Oc2nc(N3CCOCC3)nc(N3CCOCC3)n2)ccc1=O,i
CC(=O)N1CCc2cc(S(=O)(=O)N3CCc4ccccc43)ccc21,i
Cc1cc(F)cc(CN2CCc3nc(C(=O)NCC4CC4)oc3CC2)c1,i
O=C(c1ccoc1)N1CCC(Nc2cccnc2)C1 (centres undefined),13µM
O=C(NCc1ccnc2[nH]ccc12)c1ccc(C(F)(F)F)cc1,35µM!
CC(=O)NCC(=O)N1CCCn2cc(-c3ccccc3F)nc21,i
Cc1n[nH]c(C)c1S(=O)(=O)N(CC(=O)Nc1ccc(C(F)(F)F)cc1)c1ccc(C(C)C)cc1,i
C=CCNC(=O)N1CC[C@@H](CC(=O)O)[C@@H](CC2=NCCc3cc(OC)ccc32)C1,35µM
Cc1ccccc1-c1cn(C)c(=O)n2cc(COc3ccc(Cl)cc3)nc12,i
Cc1ccccc1NC(=O)N(C)CCc1noc(-c2ccc(C(=O)N3CCCCCC3)cc2)n1,i
COc1ccc(-c2cc(=O)oc3cc(OCC(=O)NCCN4CCOCC4)ccc23)cc1,i
